This is a sample that favours compounds with a hit; in the whole collection about 21% have one here.
Shiga inhibitor – Shiga toxin inhibition | AID 2315 | Vero cells, Shiga toxin protein synthesis inhibition reporter | inhibition, % at 38.7 µM | 290,000 compounds, 9.2% hits; in the data active = inhibition mostly above about 28%, no sharp cut-off; inactive = mostly below about 43%
CHX counter – affects cycloheximide protein synthesis inhibition readout, counter-screen; cell reporter, cycloheximide protein synthesis inhibition counterscreen; max response, %; AID 2314; 300,000 compounds, 12% hits; in the data active = max response mostly above about 13%, no sharp cut-off; inactive = mostly below about 14%; note: read at 38.3 µM for the half of the compounds with a filed dose
AMA1 RON2 block – AMA1-RON2 (P. falciparum) interaction inhibition | AlphaScreen AMA1-biotinylated RON2 peptide binding | Potency, µM (highest dose often 58.2 µM), hits mostly inhibitors | 360,000 compounds, 0.2% hits | AID 720542; note: nearly all actives have a fitted effect of over 45% in size
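AMA1 (3D7) with his tag at 25 nM final met compounds first, then biotinylated RON2 peptide at 25 nM; detection used donor plus acceptor beads, 10 µg/mL apiece, read by AlphaScreen after 30 min at room temperature.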
Pf growth 48h – inhibits P. falciparum growth in the first generation, 48 h. 310,000 compounds, 5.9% hits. Potency, µM (series often up to 28.7 µM), actives largely listed as inhibitors. P. falciparum luciferase growth in erythrocytes, 48 h
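Cell-based growth assay: transgenic P. falciparum expressing firefly luciferase, cultured in red cells within RPMI 1640 containing 0.5% w/v Albumax, 24 mM bicarbonate and gentamycin. A drop in luciferase activity indicates inhibition.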
Pf growth 96h – inhibits malaria parasite growth, 96 h; P. falciparum luciferase reporter growth, 96 h; 320,000 compounds, 6.9% hits; Potency, µM (highest dose often 28.7 µM), hits mostly inhibitors
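96 h incubation, 37 C, 5% CO2, of luciferase-reporter P. falciparum-infected RBCs (2% hematocrit, 0.05% parasitemia final) with test compounds; endpoint luminescence.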
HCV inh – HCV inhibition; Huh7.5.1 HCVcc-Cre infection, luciferase reporter, 44 h; Potency, µM (series often up to 41.8 µM), most hits filed as inhibitors; 340,000 compounds, 3.4% hits; AID 651820
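Infectious HCV cell culture screen: compound-treated cells (1,000/well, pre-plated 4 h) are infected with HCVcc-Cre at roughly 0.5 moi and grown 44 h. Infection is quantified by luciferase signal after 15 min substrate incubation at room temperature.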
Of the large screens only hits and unclear results are named; the others gave an inactive call. Unless noted, calls come from the whole dose curve; as a rule, active = well fitted curve in the direction sought with a large enough effect; inconclusive = small, poorly fitted or top-dose-only effect, or another doubt; inactive = no such curve, though single readings can be large; an effect the other way counts as inactive or inconclusive.

CN1/C(=C\C(=O)COc2ccc3c(c2)OCO3)C(C)(C)c2ccccc21	CHX counter 10.7, AMA1 RON2 block inconclusive, Pf growth 48h inconclusive, HCV inh inconclusive
COc1ccc(C(=O)Nc2ccc3cn[nH]c3c2)c(OC)c1	Shiga inhibitor 123, CHX counter 63
CC(C)CNS(=O)(=O)c1ccc(S(=O)(=O)N2CCCN(Cc3ccccc3)C2)cc1	Pf growth 48h 12µM
Cc1ccc(S(=O)(=O)N2C[C@H]3n4c(=O)ccc(=O)n4C[C@H](OC(=O)NCC4CCCCC4)[C@@]3(O)C2)cc1	none (no result: Shiga inhibitor, CHX counter, Pf growth 48h, Pf growth 96h, HCV inh)
CC(NC(=O)C(C)N1CCN(Cc2ccccc2)CC1)c1ccccc1 (centres undefined)	none
Cc1ccc(C)c(S(=O)(=O)N=Nc2c(O)[nH]c3ccccc23)c1	none
CN1CCN(NC(=O)c2ccc(S(=O)(=O)N3CC4(C)CC3CC(C)(C)C4)cc2)CC1 (centres undefined)	none
O=C(Nc1ccc(C(=O)N2CCN(c3ccccc3F)CC2)cc1)C1=CSCCO1	Shiga inhibitor 31, CHX counter 26
Cc1ccc(S(=O)(=O)N2CCCCC2)cc1NC(=O)CNC(C)c1ccc(Cl)c(Cl)c1 (centres undefined)	Pf growth 48h inconclusive, Pf growth 96h inconclusive, HCV inh 8.9µM (no result: Shiga inhibitor, CHX counter)
CCc1ccc(C(O)c2ncc(-c3ccc(C)cc3)[nH]2)cc1 (centres undefined)	none (no result: Shiga inhibitor, CHX counter, Pf growth 48h, Pf growth 96h, HCV inh)
Cc1ccc(C(=O)N/C(=C\c2ccc(-c3cccc([N+](=O)[O-])c3)o2)C(=O)NCCCN(C)C)cc1	Pf growth 48h inconclusive, Pf growth 96h inconclusive, HCV inh inconclusive
O=C1C=CC2C3C(=O)N(c4ccccc4)C(=O)C3C1N2Cc1ccccc1 (centres undefined)	HCV inh inconclusive (no result: Shiga inhibitor, CHX counter, Pf growth 48h, Pf growth 96h)
CC1(C(=O)NNC(=O)c2cccc([N+](=O)[O-])c2)CC1(Br)Br (centres undefined)	none
O=C(C1=C[C@H](C2CCCCC2)C[C@H](OCc2ccc(CO)cc2)O1)N1CCOCC1	Pf growth 96h inconclusive
COc1cccc(C2CC(c3cccs3)=NN2C(=O)CSc2nc3c(cnn3-c3ccc(F)cc3)c(=O)[nH]2)c1OC (centres undefined)	none
CN(C)c1ccc(/C=C/c2nc3ccccc3c(=O)[nH]2)cc1	Shiga inhibitor 39, CHX counter 34
CCOC(=O)C1CCN(c2c(NCc3ccc(C(=O)NCCOC)cc3)c(=O)c2=O)CC1	none
Nc1cc(F)ccc1N1CCCCCC1	Pf growth 48h 1µM, HCV inh inconclusive
COC(=O)C1CN(C(=O)COc2cccc(C)c2C)c2ccccc2O1 (centres undefined)	CHX counter 26
CC(=O)c1cc2c(cc1NC(=O)c1ccccc1C)OCO2	none (no result: AMA1 RON2 block, HCV inh)
COc1cc(/C=N/N=C2/NC(=O)C(Cc3ccccc3)S2)ccc1O (centres undefined)	Shiga inhibitor 99, CHX counter 33, Pf growth 96h inconclusive
CCCS(=O)(=O)NC(=O)C1(C)CCCN(C(=O)c2cccc(C(F)(F)F)c2)C1 (centres undefined)	none (no result: Shiga inhibitor, CHX counter, Pf growth 48h, Pf growth 96h, HCV inh)
Cc1nnc2ccc(-c3ccc(NC(=O)c4ccco4)cc3)nn12	CHX counter 14, Pf growth 96h inconclusive
CCOC(=O)CN1C(=O)C(C)(C)Oc2ccc(C(=O)NC(C)(C)CC)cc21	CHX counter 22
Cc1cc(CNC(=O)CC2C(=O)NCCN2Cc2ccccc2)nn1C (centres undefined)	Pf growth 96h inconclusive
CN(C)c1ccc(N=Cc2nc(-c3ccccc3)oc2OC(=O)c2ccccc2)cc1	Shiga inhibitor 34, CHX counter 34
CC(C)Oc1ccc(-c2nc(NCC3CCCO3)c3ccccc3n2)cc1 (centres undefined)	Shiga inhibitor 47, CHX counter 20, Pf growth 48h inconclusive, Pf growth 96h inconclusive, HCV inh 11µM
CCCc1nnc2n1N=C(c1ccc(-c3cc(Cl)ccc3Cl)o1)CS2	Shiga inhibitor active, CHX counter 21 (no result: AMA1 RON2 block)
NC(=O)c1cc2c3ccccc3ccn2c1-c1ccccc1	Shiga inhibitor 94.0, CHX counter 52.0
Cc1ccc(S(=O)(=O)N2C[C@H]3n4c(=O)ccc(=O)n4C[C@H](OC(=O)NCc4ccco4)[C@@]3(O)C2)cc1	none (no result: Shiga inhibitor, CHX counter, Pf growth 48h, Pf growth 96h, HCV inh)
Clc1ccc(Cn2ncc3c(NCCN4CCOCC4)ncnc32)cc1	Pf growth 48h inconclusive (no result: Pf growth 96h)
O=C(Cn1cnc2ccccc2c1=O)c1ccccc1	Shiga inhibitor 78, CHX counter 39

Screens as filed in PubChem.
